Experiments:
Assay in all cases: DAPPL (digital affinity profiling via proximity ligation, sequencing); 10 mM Tris-HCl pH 7.5, 50 mM NaCl, 1 mM DTT, 4% glycerol, room temperature, 30 min; GST-TFs on glutathione beads, 16-mer random dsDNA library, 0.1% formaldehyde crosslink after washing; high values mean tight binding
Conditions in all cases: protein: recombinant; tags: N-terminal GST; dsDNA, one strand shown
FLI1 = target: T1, FLI1 (Homo sapiens, UniProt Q01543 1-452)
T1 sequence: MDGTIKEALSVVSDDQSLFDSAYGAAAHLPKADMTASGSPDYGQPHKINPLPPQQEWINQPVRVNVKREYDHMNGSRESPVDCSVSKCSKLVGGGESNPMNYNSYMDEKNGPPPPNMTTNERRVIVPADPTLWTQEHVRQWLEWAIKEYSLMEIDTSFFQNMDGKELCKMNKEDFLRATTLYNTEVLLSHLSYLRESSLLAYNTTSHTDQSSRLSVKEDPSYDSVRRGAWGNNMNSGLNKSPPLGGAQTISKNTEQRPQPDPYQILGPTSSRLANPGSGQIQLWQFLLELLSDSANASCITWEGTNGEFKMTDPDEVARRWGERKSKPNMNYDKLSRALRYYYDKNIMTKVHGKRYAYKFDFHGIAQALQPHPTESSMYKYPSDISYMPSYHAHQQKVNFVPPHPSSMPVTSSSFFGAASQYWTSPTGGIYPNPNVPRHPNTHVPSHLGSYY
Method in brief: (§1)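 Sequencing on an Illumina NextSeq500 followed washing, crosslinking with 0.1% formaldehyde, proximity ligation (BsaI/T4 ligase, 1 h, 37 °C) and PCR amplification of pools that had been incubated for 30 min at room temperature with 200 nmole of a random double-stranded 16-mer DNA library in Tris/NaCl/DTT/glycerol buffer. Each pool held DNA-barcoded human transcription factors, expressed in yeast as GST fusions and captured on glutathione beads, plus a tag-only sample. Binding signal is a hexamer's read frequency for a factor divided by its frequency in the tag-only sample.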

ELK1 = target: T2, ELK1 (Homo sapiens, UniProt P19419 1-428)
T2 sequence: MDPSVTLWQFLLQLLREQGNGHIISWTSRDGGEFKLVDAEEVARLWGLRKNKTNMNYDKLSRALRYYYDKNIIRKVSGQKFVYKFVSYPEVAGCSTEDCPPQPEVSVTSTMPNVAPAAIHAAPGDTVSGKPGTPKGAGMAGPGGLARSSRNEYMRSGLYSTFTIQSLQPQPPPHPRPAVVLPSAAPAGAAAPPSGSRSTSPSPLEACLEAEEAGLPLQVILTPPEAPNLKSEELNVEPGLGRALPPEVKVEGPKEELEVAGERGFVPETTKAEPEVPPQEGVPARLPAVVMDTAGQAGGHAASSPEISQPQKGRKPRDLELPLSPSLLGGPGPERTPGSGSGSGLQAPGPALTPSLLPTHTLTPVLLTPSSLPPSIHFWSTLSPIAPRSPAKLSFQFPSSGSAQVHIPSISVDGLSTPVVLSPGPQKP
Method in brief: as §1

GABPA = target: T3, GABPA (Homo sapiens, UniProt Q06546 1-454)
T3 sequence: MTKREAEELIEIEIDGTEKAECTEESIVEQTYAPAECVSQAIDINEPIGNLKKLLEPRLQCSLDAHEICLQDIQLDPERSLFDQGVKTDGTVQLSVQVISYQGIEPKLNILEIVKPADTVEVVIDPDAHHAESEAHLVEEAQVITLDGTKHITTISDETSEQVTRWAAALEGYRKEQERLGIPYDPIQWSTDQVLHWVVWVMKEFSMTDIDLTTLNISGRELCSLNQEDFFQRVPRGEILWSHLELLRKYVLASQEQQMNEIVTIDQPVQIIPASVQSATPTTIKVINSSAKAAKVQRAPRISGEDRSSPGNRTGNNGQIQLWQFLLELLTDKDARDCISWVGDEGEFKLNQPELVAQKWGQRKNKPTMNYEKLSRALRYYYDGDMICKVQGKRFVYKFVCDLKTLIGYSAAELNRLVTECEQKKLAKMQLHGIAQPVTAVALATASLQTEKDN
Method in brief: as §1

ERG = target: T4, ERG (Homo sapiens, UniProt P11308 1-479)
T4 sequence: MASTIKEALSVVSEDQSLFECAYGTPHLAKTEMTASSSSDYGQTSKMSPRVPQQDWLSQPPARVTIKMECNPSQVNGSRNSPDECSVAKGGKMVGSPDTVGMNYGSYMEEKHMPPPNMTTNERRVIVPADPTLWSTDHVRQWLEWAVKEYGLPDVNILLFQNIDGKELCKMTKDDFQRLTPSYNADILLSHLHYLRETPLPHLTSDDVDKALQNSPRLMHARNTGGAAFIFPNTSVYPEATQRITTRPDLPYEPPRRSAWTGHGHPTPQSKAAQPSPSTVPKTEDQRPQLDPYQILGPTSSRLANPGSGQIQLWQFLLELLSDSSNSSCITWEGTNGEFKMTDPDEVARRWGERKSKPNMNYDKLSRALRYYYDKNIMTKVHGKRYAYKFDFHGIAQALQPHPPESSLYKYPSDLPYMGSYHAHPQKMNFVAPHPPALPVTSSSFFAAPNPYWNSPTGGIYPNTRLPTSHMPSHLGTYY
Method in brief: as §1

ELF1 = ELF1 (Homo sapiens, UniProt P32519 1-619)
Method in brief: as §1

EHF = target: T5, EHF (Homo sapiens, UniProt Q9NZC4 1-300)
T5 sequence: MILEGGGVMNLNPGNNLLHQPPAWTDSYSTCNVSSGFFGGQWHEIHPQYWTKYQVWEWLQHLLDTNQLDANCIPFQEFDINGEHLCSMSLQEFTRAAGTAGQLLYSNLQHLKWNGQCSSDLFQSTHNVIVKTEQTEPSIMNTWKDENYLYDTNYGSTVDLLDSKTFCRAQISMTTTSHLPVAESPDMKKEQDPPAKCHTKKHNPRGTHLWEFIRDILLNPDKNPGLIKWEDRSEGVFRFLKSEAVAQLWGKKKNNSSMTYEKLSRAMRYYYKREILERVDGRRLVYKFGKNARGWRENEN
Method in brief: as §1

SPI1 = SPI1 (Homo sapiens, UniProt P17947 1-270)
Method in brief: as §1

SPIB = SPIB (Homo sapiens, UniProt Q01892 1-262)
Method in brief: as §1

ELK3 = target: T6, ELK3 (Homo sapiens, UniProt P41970 1-407)
T6 sequence: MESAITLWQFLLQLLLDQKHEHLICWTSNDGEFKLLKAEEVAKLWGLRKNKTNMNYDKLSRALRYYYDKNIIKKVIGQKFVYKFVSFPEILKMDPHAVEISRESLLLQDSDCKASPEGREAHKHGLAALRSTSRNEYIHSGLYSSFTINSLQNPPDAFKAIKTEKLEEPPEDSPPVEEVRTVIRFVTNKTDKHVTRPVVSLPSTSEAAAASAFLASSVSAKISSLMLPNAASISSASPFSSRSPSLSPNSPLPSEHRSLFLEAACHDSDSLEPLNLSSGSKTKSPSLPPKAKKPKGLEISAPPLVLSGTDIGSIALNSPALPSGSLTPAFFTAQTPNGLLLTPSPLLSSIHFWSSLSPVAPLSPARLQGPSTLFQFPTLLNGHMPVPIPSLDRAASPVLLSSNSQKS
Method in brief: as §1

FEV = target: T7, FEV (Homo sapiens, UniProt Q99581 1-238)
T7 sequence: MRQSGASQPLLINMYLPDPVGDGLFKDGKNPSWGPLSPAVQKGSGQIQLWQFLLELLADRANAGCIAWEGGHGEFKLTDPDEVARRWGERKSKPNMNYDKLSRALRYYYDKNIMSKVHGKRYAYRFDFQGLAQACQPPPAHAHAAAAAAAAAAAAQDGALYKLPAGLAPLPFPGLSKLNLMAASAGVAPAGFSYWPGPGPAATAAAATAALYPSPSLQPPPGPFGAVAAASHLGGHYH
Method in brief: as §1

ETV5 = ETV5 (Homo sapiens, UniProt P41161 1-510)
Method in brief: as §1

ELF4 = ELF4 (Homo sapiens, UniProt Q99607 1-663)
Method in brief: as §1

ETV1 = ETV1 (Homo sapiens, UniProt P50549 1-477)
Method in brief: as §1

ERF = target: T8, ERF (Homo sapiens, UniProt P50548 1-548)
T8 sequence: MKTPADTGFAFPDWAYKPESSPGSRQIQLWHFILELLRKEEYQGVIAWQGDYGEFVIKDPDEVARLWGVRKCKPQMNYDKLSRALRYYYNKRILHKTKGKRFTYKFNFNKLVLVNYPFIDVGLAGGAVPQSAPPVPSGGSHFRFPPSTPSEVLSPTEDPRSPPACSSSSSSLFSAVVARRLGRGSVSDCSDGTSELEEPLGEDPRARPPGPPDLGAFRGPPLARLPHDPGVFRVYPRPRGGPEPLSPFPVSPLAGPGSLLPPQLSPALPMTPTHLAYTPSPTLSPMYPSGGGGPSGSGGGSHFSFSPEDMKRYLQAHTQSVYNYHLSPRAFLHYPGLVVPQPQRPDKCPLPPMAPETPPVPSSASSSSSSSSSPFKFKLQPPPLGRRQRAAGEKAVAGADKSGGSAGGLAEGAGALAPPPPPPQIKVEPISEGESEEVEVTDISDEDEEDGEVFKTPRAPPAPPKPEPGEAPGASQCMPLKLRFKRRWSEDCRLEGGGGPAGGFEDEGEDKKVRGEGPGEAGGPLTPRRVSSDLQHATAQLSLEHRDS
Method in brief: as §1

ETV3L = target: T9, ETV3L (Homo sapiens, UniProt Q6ZN32 1-361)
T9 sequence: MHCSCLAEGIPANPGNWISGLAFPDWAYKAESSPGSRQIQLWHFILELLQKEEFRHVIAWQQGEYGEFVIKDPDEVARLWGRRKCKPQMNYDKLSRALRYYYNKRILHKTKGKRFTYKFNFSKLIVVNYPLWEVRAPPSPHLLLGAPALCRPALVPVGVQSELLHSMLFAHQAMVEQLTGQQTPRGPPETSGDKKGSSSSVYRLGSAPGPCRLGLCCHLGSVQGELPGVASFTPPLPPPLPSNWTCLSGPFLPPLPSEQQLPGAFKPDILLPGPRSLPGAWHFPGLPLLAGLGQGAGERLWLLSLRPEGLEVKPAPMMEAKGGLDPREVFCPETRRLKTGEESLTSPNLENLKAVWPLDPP
Method in brief: as §1

ETS2 = target: T10, ETS2 (Homo sapiens, UniProt P15036 1-469)
T10 sequence: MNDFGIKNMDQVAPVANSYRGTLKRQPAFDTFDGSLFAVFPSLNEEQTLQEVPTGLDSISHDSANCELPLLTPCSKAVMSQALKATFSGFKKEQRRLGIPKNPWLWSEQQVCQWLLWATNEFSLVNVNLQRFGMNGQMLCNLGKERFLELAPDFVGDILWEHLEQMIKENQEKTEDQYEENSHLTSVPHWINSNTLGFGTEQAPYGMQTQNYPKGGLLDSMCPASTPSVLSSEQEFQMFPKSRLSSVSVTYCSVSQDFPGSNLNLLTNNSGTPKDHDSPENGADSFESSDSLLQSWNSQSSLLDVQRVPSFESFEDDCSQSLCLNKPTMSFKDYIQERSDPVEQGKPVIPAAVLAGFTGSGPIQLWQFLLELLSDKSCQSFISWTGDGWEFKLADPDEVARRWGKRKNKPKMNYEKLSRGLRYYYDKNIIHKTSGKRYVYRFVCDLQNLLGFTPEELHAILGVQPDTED
Method in brief: as §1

SPDEF = target: T11, SPDEF (Homo sapiens, UniProt O95238 1-335)
T11 sequence: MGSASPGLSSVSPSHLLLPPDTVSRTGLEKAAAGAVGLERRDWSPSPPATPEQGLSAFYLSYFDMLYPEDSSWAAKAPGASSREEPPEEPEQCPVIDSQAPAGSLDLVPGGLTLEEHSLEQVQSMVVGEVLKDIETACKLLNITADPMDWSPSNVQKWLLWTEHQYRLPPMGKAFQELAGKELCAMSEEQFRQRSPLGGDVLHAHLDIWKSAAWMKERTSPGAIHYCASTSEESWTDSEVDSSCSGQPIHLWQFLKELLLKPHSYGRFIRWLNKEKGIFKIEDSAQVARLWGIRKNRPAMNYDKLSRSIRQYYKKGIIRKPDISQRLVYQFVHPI
Method in brief: as §1

ETV3 = target: T12, ETV3 (Homo sapiens, UniProt P41162-2 1-143)
T12 sequence: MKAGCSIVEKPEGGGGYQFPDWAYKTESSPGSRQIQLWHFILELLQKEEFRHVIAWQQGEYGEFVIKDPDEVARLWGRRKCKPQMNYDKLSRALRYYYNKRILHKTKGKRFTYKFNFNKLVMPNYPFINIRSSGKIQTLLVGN
Method in brief: as §1

ETV6 = ETV6 (Homo sapiens, UniProt P41212 1-452)
Method in brief: as §1

Chain of ELF1 (P32519 whole entry): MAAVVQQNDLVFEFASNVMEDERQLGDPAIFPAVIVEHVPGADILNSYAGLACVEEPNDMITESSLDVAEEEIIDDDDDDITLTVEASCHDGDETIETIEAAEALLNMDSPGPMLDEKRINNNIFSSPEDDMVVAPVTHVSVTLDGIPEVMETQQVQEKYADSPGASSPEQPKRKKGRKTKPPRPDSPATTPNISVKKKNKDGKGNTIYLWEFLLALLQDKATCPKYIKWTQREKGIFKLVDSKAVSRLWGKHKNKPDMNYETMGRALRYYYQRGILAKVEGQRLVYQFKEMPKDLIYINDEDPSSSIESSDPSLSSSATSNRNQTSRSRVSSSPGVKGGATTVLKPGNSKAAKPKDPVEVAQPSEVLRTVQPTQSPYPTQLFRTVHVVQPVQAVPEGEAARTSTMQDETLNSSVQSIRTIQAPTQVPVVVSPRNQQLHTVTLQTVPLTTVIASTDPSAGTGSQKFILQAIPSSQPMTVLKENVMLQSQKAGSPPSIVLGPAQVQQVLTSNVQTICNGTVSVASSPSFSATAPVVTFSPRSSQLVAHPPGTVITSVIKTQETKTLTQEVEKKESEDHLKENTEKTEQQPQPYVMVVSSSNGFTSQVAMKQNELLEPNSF
Chain of ETV5 (P41161 whole entry): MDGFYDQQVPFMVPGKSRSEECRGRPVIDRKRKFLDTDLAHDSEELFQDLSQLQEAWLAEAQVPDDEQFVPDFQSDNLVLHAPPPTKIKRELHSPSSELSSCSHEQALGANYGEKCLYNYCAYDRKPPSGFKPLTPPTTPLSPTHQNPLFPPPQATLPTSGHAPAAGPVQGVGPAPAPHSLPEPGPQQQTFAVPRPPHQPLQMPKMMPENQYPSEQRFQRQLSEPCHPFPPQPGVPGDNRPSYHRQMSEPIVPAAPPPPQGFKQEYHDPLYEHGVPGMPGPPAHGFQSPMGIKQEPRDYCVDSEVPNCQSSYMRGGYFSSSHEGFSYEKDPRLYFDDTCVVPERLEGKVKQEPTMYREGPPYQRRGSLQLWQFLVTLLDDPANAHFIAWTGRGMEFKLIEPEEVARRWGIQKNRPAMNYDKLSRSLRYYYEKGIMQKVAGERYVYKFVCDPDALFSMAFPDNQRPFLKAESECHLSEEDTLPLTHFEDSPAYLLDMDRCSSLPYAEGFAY
Chain of SPIB (Q01892 whole entry): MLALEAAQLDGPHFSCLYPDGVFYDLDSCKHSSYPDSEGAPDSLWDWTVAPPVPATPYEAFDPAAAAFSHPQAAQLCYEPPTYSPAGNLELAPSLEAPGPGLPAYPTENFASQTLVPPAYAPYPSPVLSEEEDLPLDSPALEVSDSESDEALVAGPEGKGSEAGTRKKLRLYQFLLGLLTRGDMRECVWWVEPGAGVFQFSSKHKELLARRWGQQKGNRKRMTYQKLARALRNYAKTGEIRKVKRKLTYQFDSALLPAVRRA
Chain of ETV6 (P41212 whole entry): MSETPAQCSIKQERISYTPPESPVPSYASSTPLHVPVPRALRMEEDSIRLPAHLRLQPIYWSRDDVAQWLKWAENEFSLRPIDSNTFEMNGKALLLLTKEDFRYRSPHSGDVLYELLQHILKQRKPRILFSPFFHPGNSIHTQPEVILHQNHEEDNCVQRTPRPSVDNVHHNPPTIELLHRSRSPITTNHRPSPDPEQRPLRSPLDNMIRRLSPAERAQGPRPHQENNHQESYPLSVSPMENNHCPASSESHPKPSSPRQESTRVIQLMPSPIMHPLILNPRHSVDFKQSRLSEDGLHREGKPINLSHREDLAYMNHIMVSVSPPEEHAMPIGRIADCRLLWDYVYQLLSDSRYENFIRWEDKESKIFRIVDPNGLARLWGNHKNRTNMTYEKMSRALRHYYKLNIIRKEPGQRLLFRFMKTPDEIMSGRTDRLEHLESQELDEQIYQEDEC
Chain of ELF4 (Q99607 whole entry): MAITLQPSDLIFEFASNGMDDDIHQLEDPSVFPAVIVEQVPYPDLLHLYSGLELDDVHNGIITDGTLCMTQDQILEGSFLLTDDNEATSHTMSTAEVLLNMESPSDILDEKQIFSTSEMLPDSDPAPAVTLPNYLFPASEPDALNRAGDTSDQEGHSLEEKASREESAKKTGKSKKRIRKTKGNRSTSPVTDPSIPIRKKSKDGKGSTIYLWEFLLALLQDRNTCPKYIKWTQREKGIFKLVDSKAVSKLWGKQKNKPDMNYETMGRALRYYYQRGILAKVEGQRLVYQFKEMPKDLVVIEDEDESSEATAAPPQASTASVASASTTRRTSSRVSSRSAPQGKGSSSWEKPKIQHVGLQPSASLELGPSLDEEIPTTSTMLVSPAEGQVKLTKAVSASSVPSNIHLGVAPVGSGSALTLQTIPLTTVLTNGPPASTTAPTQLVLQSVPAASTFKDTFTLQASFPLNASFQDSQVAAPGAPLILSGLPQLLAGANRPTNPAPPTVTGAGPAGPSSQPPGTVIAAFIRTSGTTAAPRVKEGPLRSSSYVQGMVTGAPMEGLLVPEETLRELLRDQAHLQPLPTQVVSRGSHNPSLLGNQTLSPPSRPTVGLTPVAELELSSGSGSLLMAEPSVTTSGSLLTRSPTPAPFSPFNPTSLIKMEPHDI
Chain of ETV1 (P50549 whole entry): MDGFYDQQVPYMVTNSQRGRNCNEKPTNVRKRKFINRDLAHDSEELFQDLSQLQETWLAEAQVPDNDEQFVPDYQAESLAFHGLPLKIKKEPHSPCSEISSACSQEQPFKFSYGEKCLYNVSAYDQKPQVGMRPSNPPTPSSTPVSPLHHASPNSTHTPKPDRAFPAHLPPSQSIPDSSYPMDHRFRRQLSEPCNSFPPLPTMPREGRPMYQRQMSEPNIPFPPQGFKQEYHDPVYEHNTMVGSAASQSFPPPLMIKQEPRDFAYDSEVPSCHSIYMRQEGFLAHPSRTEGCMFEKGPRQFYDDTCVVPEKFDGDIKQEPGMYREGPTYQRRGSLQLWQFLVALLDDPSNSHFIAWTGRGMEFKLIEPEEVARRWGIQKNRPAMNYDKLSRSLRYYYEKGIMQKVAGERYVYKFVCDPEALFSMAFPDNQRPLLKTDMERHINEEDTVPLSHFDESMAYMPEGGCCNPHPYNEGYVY

## ATTGGC
FLI1
  binding signal: 1.23 fold enrichment (6-mer frequency, TF over GST control)
ELK1
  binding signal: 1.11 fold enrichment (6-mer frequency, TF over GST control)
GABPA
  binding signal: 1.09 fold enrichment (6-mer frequency, TF over GST control)
ERG
  binding signal: 1.05 fold enrichment (6-mer frequency, TF over GST control)
ELF1
  binding signal: 1.13 fold enrichment (6-mer frequency, TF over GST control)
EHF
  binding signal: 1.15 fold enrichment (6-mer frequency, TF over GST control)
SPI1
  binding signal: 1.01 fold enrichment (6-mer frequency, TF over GST control)
SPIB
  binding signal: 1.13 fold enrichment (6-mer frequency, TF over GST control)
ELK3
  binding signal: 1.16 fold enrichment (6-mer frequency, TF over GST control)
FEV
  binding signal: 1.13 fold enrichment (6-mer frequency, TF over GST control)
ETV5
  binding signal: 1.07 fold enrichment (6-mer frequency, TF over GST control)
ELF4
  binding signal: 1.14 fold enrichment (6-mer frequency, TF over GST control)
ETV1
  binding signal: 1.11 fold enrichment (6-mer frequency, TF over GST control)
ERF
  binding signal: 1.15 fold enrichment (6-mer frequency, TF over GST control)
ETV3L
  binding signal: 1.18 fold enrichment (6-mer frequency, TF over GST control)
ETS2
  binding signal: 1.18 fold enrichment (6-mer frequency, TF over GST control)
SPDEF
  binding signal: 1.12 fold enrichment (6-mer frequency, TF over GST control)
ETV3
  binding signal: 1.09 fold enrichment (6-mer frequency, TF over GST control)
ETV6
  binding signal: 1.13 fold enrichment (6-mer frequency, TF over GST control)
